# Compound activity deposited in PubChem BioAssay by several laboratories.
# Compounds with a hit are over-represented: about 1.4% of the library has one in this group of screens.
# GRK2 aptamer HTS – compounds blocking aptamer binding on GRK2 – biochemical, human GRK2, bead flow cytometry, HTS, primary screen | Beta-adrenergic receptor kinase 1 (Homo sapiens), P25098 | 0.59% of 330,000 active | inhibition of aptamer binding, % at 10 µM | FAM-aptamer displacement from GRK2;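 active = inhibition of aptamer binding above 40%, roughly 3 SD of noise, on plates passing a quality check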;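 also: median bead fluorescence of bound FAM aptamer so fluorescent compounds give negative values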
# APOBEC3A inh – APOBEC3A ssDNA deaminase inhibitors, primary screen, selectivity assay for APOBEC3G inhibitor project, biochemical, FAM/TAMRA oligo cleavage fluorescence; recombinant A3A, FAM/TAMRA ssDNA deamination fluorescence; DNA dC->dU-editing enzyme APOBEC-3A (Homo sapiens), P31941; inhibition, % at 20 µM; 0.41% of 330,000 active;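 active = at least 40% inhibition at 20 µM here, with at most 30% in a related deaminase screen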;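 also: plate controls were A3A with DMSO for no effect and wells lacking A3A enzyme for full effect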
# Target sequence (P31941 whole entry, looked up): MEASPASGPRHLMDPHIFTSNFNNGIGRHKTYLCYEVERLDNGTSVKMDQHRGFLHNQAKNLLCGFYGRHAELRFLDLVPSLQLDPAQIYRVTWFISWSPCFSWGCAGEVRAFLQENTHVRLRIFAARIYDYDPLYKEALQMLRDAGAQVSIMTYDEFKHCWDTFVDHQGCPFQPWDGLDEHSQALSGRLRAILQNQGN
# A3G deaminase – APOBEC3G DNA deaminase inhibitors, primary screen, biochemical, fluorescence, single-stranded DNA substrate, uHTS; DNA dC->dU-editing enzyme APOBEC-3G (Homo sapiens), Q9HC16; recombinant A3G, ssDNA deamination FAM/TAMRA fluorescence; inhibition, % at 20 µM; 0.28% of 330,000 active; AID 493012, 2011;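 active = inhibition of at least 40% at 20 µM, with no more than 30% in the related APOBEC3A deaminase screen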;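 also: plate controls were DMSO wells with A3G for no effect and wells lacking A3G enzyme for full effect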
# VLA-4 inh – inhibition in human VLA-4 binding assay, primary screen, VLA-4 allosteric modulator project, MLPCN library, flow cytometry, VLA-4 expressing cells; 0.2% of 330,000 active; ligand binding flow cytometry; inhibition, % (about 7 µM as worked out from the volumes in the protocol); Integrin alpha-4 (Homo sapiens), P13612; in the data active = inhibition above about 50%
# A3A conf – APOBEC3A deaminase inhibitors, retest, confirmation, selectivity assay for APOBEC3G inhibitor project, biochemical, single concentration, fluorescence readout | shares compounds with APOBEC3A inh | recombinant A3A, ssDNA deaminase UDG fluorescence assay | inhibition, % at 20 µM | 63% of 1,400 active;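 active = inhibition reaching a set limit, 80% of the first screen's cutoff, at 20 µM in any replicate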;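 also: plate controls were DMSO wells with A3A for no effect and wells lacking A3A enzyme for full effect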
# UDG ctr A3A – E. coli UDG inhibitors, confirmation, counter-screen for APOBEC3A inhibitor project, biochemical, single concentration, fluorescence, FAM/TAMRA oligo; shares compounds with APOBEC3A inh; UDG counterscreen, FAM/TAMRA uracil oligo fluorescence; inhibition, % at 20 µM; 1,000 tested, under 10 active; call rule not given here
# Active calls of the source: *; / = no result shown.
SMILES,GRK2 aptamer HTS,APOBEC3A inh,A3G deaminase,VLA-4 inh,A3A conf,UDG ctr A3A
COc1ccc(NC(C)=[N+](C)CCNS(=O)(=O)c2ccc(Cl)cc2)cc1Cl,5,62*,14,-1,69*,1
CCn1nnnc1SCC(=O)N1CCN(c2ccccc2)CC1,2,-1,0,8,/,/
COC(=O)C1=C(C)N(Cc2ccccc2)C(=NCCCCO)N[C@H]1c1cccc(C(F)(F)F)c1,0,44*,9,11,57*,-1
Cn1c(SCc2nc3ccccc3[nH]2)nnc1-c1cnccn1,0,2,-1,-18,/,/
CCN1C(=NCC(C)C)N[C@@H](c2cccc(C(F)(F)F)c2)C(C(=O)OC)=C1C,2,59*,10,8,61*,/
CCN1CCN(c2ccc(S(=O)(=O)N3CCCCC3)cc2NC(=O)/C=C/c2ccc([N+](=O)[O-])cc2)CC1,0,40*,12,8,18,/
O=C(COc1ccc(Br)cc1Br)NN1C(=O)c2ccccc2C1=O,4,55*,-9,15,11*,8
CCN1CCN(c2ccc(S(=O)(=O)N3CCOCC3)cc2NC(=O)C(C)Oc2ccc(Cl)cc2)CC1 (stereo not drawn),0,56*,11,4,44*,2
COc1ccccc1NC(=O)c1cc[n+](C)cc1,1,86*,10,4,64*,2
Cn1cnnc1SC1c2cccc3cccc(c23)C1NS(=O)(=O)c1ccc(Cl)cc1 (stereo not drawn),1,1,-3,-3,/,/
Cc1cc(C)cc(NC(=O)N2CCC(NC(=O)c3ccco3)CC2)c1,1,0,-9,2,/,/
COCCN(C(=O)c1cc(-c2ccco2)nc2ccccc12)c1c(N)n(Cc2ccccc2)c(=O)[nH]c1=O,19,46*,25,13,32*,-4
O=c1cc(CCl)nc2sc3ccccc3n12,3,63*,26,4,34*,-3
CCOC(=O)C1=C(C)NC(C)=C(C(=O)OCC)C1C(=O)OCC(=O)N1CCCCC1C (stereo not drawn),0,-1,-5,6,/,/
O=S(=O)(c1ccc2oc3ccccc3c2c1)N1CCCC1,2,0,-5,24,/,/
CC1Cc2ccccc2N1CC(=O)N(C)c1c(N)n(Cc2ccccc2)c(=O)[nH]c1=O (stereo not drawn),0,4,-3,-27,/,/
Cc1ccc(C2N(c3cccc(Cl)c3)C(=O)C3CCCN32)o1 (stereo not drawn),3,0,1,23,/,/
CCOc1ccc(C(=O)Nc2cc(C)on2)cc1,0,0,-2,3,/,/
O=C1C2C3C=CC(C3)C2C(=O)N1c1ccncc1 (stereo not drawn),0,83*,-6,-7,-8,-4
Cc1cc(C(=O)N2CCCC(N3CCN(c4cccc(Cl)c4)CC3)C2)no1 (stereo not drawn),0,-2,-2,-9,/,/
Cc1c(S(=O)(=O)N2CCCC(C)C2)c(=O)n(C)c(=O)n1C (stereo not drawn),1,2,-7,7,/,/
O=C(COC(=O)Cc1cccc(C(F)(F)F)c1)Nc1cccc2ccccc12,0,41*,-6,3,6,4
O=[N+]([O-])c1cc(Cl)cc(/C=N/Nc2nc3ccccc3s2)c1O,4,0,0,1,/,/
CC(C)[N+](C)(C)CC(O)CN(c1ccccc1)c1ccccc1 (stereo not drawn),0,61*,10,8,71*,0
Oc1c(Br)cc(Br)cc1/C=N/Nc1ccc(Cl)nn1,6,/,/,-7,/,/
C[C@]12CC[C@@H]3c4cc(O)c(O)cc4CC[C@H]3[C@@H]1CC[C@@H]2O,2,0,40,-1,/,/
COc1cc2c(cc1NC(=O)/C=C/c1ccccc1)oc1ccccc12,0,2,-3,12,/,/
